Screening data deposited in PubChem by National Center for Advancing Translational Sciences (NCATS).
Shown are actives, neighbours in structure and some others; about 9.4% of the full set was active somewhere.
AMA1-RON2 inh: qHTS for Inhibitors of AMA1-RON; Towards Development of Antimalarial Drug Lead: Primary Screen; Plasmodium falciparum AMA1 (3D7) - RON2 peptide interaction; AlphaScreen AMA1-biotinylated RON2 peptide binding; Potency, µM (series often up to 58.2 µM), without a hit: at the highest dose activity change, negative = inhibition, hits mostly inhibitors; hit rate 0.2% among 360,000;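 also: 0% = vehicle wells and -100% = peptide control; nearly all actives have a fitted effect of over 45% in size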
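AMA1 (3D7) with his tag at 25 nM final met compounds first, then biotinylated RON2 peptide at 25 nM; detection used donor plus acceptor beads, 10 µg/mL apiece, read by AlphaScreen after 30 min at room temperature.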
Pf growth 96h: Primary qHTS for delayed death inhibitors of the malarial parasite plastid, 96 hour incubation | P. falciparum luciferase reporter growth, 96 h | Potency, µM (titrated, usually from 28.7 µM), for the others: top-dose activity change, negative = inhibition, actives largely listed as inhibitors | hit rate 6.9% among 320,000; also: % is scaled to controls: 0 for no effect and ±100 for the full control effect
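Luminescence readout: decreased luciferase signal marks inhibited growth of reporter-expressing P. falciparum in infected red cells (2% hematocrit, 0.05% parasitemia final), exposed to compound two generations (96 h, 37 C, 5% CO2).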
Pf growth 48h: Primary qHTS for delayed death inhibitors of the malarial parasite plastid, 48 hour incubation | hit rate 5.9% among 310,000 | Potency, µM (titrated, usually from 28.7 µM), for the others: at the highest dose activity change, negative = inhibition, hits mostly inhibitors | P. falciparum luciferase growth in erythrocytes, 48 h; also: % is scaled to controls: 0 for no effect and ±100 for the full control effect
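Compounds are pin-transferred into medium, infected erythrocytes (2% hematocrit, 0.1% parasitemia final) are added, and plates sit one parasite generation at 37 C in 5% CO2. Detection reagent is then added and luminescence measured.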
SARS PLP yeast: qHTS of Yeast-based Assay for SARS-CoV PLP; hit rate 0.19% among 330,000; Potency, µM (titrated, usually from 32.9 µM), without a hit: at the highest dose activity, positive = growth rescue, most hits filed as activators; S. cerevisiae expressing SARS-CoV PLpro, growth rescue; calls by dose curve; also: 0% is about no effect; nearly all actives have a fitted effect of over 55% in size
Starred values were filed as active, the others as inactive; ? = inconclusive; / = no result shown; [ ] = remark or other dose. Unless noted, calls follow the shape of the dose curve; as a rule, active = well fitted curve in the direction sought with a large enough effect; inconclusive = small, poorly fitted or top-dose-only effect, or another doubt; inactive = no such curve, though single readings can be large; an effect the other way counts as inactive or inconclusive. Potency is read from the fitted curve at half-maximal effect.

SMILES	AMA1-RON2 inh	Pf growth 96h	Pf growth 48h	SARS PLP yeast
CCOC(=O)N1CCC(N(CCCOC)C(=O)Nc2ccc(CC)cc2)CC1	-3%	/	?	2%
CCCn1nc2cc(C(=O)NC3CCc4ccccc43)ccc2c1OCC (stereo unspecified)	-5%	?	12µM*	-7%
Cc1ccc(CNC(=O)c2nccnc2C(=O)O)cc1	-16%	4.7µM*	3%	1%
CCNS(=O)(=O)c1ccc(NC(=O)Cn2cc([N+](=O)[O-])cn2)cc1	-7%	0%	3%	0%
Cc1cccc(COC[C@H](CC(C)C)N2CCN(C(=O)c3ccc(C(C)(C)C)cc3)CCC2=O)c1	-9%	/	/	/
Fc1ccc(C2c3cccn3CCN2C(=S)Nc2cccc(F)c2)cc1 (stereo unspecified)	-5%	?	?	-10%
O=C(c1ccc(S(=O)(=O)c2ccccc2)cc1)N1CCc2ccccc2C1	-4%	56%	-8%	3%
CCN1C(=O)/C(=C\N2CCCCCC2)SC1=S	-21%	12µM*	?	0%
CCOC(=O)CCCCC(=O)c1[nH]c(=O)[nH]c1CSc1nnc2c3cc(Br)ccc3n(C)c2n1	/	43%	10µM*	-1%
CCCn1c(C(C)Nc2nc(-c3cc(Cl)c(N)c(Cl)c3)cs2)nc2cc(Cl)c(N3CCCCC3)cc21 (stereo unspecified)	34%	7.4µM*	?	2%
CCc1cc(C(=O)NNC(=O)c2csc(N3CCOCC3)n2)sc1C	83%	7%	?	1%
CC1(C)Cc2c(C#N)c(NCCN3CCOCC3)nc(-c3ccccc3)c2CO1	1%	-17%	-19%	-2%
CN1CCc2nc(SCC(=O)Nc3cccc(F)c3)c(C#N)c(-c3cccs3)c2C1	-14%	10µM*	13µM*	-4%
COC(=O)[C@@]1(Cc2ccc(F)cc2)[C@H]2c3cc(C(=O)N4CCCC4)n(Cc4ccccc4)c3C[C@H]2CN1C(=O)c1ccccc1	-20%	/	/	/
Cc1ccc(-c2cccc(C3CC=CC4C3C(=O)N(Cc3ccccc3)C4c3ccc(C(F)(F)F)cc3)c2)cc1 (stereo unspecified)	4%	?	?	-3%
CCOc1ccc(-n2c(-c3cccs3)nc3ccccc3c2=O)cc1	-5%	9.3µM*	1%	0%
Cn1c(C(=O)N2CCN(C(=O)c3ccco3)CC2)cc2c(=O)n(C)c3ccccc3c21	-11%	6%	/	-5%
O=C(NCCCN1CCOCC1)c1cccc(S(=O)(=O)N2CCc3ccccc3C2)c1	0%	-15%	-24%	-1%
COc1ccc(-c2c(C)oc3c(CN4CCCCC4C)c(O)ccc3c2=O)cc1OC (stereo unspecified)	4%	12µM*	?	8%
Cc1ccc2nc(-c3ccc(O)c(O)c3)cn2c1	3.5µM*	-2%	-114%	-3%
C=CCn1c(COc2ccccc2)nnc1SCc1ccc(C#N)cc1	7%	0.93µM*	-10%	-4%
Cc1cc(C)nc(SCC(=O)OCN2C(=O)c3ccccc3C2=O)n1	-5%	-24%	1.9µM*	-2%
Cc1sc2ncnc(N3CCC(C(=O)Nc4ccc(Cl)cc4Cl)CC3)c2c1C	-12%	?	10µM*	1%
Cc1ccc(N2CC(C(=O)NC3CCCCCC3)CC2=O)cc1 (stereo unspecified)	3%	/	/	/
Cc1cccc(N(Cc2cc3ccc(C)cc3[nH]c2=O)C(=O)c2ccco2)c1	-5%	10µM*	?	0%
SMILES	AMA1-RON2 inh	Pf growth 96h	Pf growth 48h	SARS PLP yeast
Cc1nn2c(-c3ccc(S(=O)(=O)N4CCN(CCO)CC4)o3)nnc2c2ccccc12	-6%	10µM*	9.3µM*	5%
COc1ccc(CCn2c(N)c(S(=O)(=O)c3cccs3)c3nc4ccccc4nc32)cc1OC	7%	?	9.3µM*	-1%
COc1ccc(NC(=O)C2C(c3ccccc3)C2(Cl)Cl)cc1 (stereo unspecified)	5%	48%	10%	-1%
Cn1c(-c2ccccc2)cc(=O)cc1-c1ccccc1	0%	/	/	/
CCCNC(=O)CCCCn1c(=S)[nH]c2c([nH]c3ccc(OC)cc32)c1=O	115%	-1%	198%	-3%
Cc1ccc2c(c1)c1c(n2CC2COC(C)(C)O2)C(=O)CCC1 (stereo unspecified)	0%	-23%	-22%	-14%
O=C(CN1C(=O)NC2(CCCC2)C1=O)OCCOc1cccc(Br)c1	-27%	0%	18%	-4%
Cn1cc([C@@H]2C[C@H]3CN(Cc4cccc(Cl)c4)C(=O)[C@]34CCCN24)c2ccccc21	-15%	?	12µM*	0%
Cn1c(SCC(=O)Nc2ccc(C(N)=O)cc2)nc2c(c1=O)SCC2	-3%	-2%	5%	3%
C=CCNc1c2c(nc3ncnn13)CC(C)CC2 (stereo unspecified)	-8%	-11%	6%	0%
COc1ccc(NC(=O)CSc2ccccc2)cn1	-13%	65%	40%	0%
COc1ccc(C2(c3ccc(OC)cc3)NC(=O)N(CC(=O)Nc3ccc(OC(F)F)cc3)C2=O)cc1	-13%	?	12µM*	4%
Cc1ccc2oc(=O)c3cc(C(=O)NCCCN4CCCC(C)C4)sc3c2c1 (stereo unspecified)	7%	21%	4.1µM*	-2%
Cc1[nH]nc(-c2ccc(OCc3cnn(-c4ccccc4)c3)cc2O)c1Oc1ccc(F)cc1	16%	9.3µM*	?	4%
Cc1cccc(NC(=O)c2ccc(OCc3c(C)noc3C)cc2)c1	6%	?	-21%	2%
CC(NC(=O)CCCc1nnc2n(C)c(=O)c3sccc3n12)c1ccccc1 (stereo unspecified)	-1%	13µM*	15%	2%
COc1ccc(S(=O)(=O)N2CCCCC2)cc1NC(=O)Cc1ccc(Br)cc1	7%	/	/	/
O=C(Nc1cccc(S(=O)(=O)N2CCCC2)c1)c1cccc(S(=O)(=O)N2CCOCC2)c1	-4%	?	12µM*	-2%
O=C(CCSc1nc(-c2ccc3c(c2)OCO3)cc(C(F)(F)F)n1)NCc1ccccc1	?	6%	?	-14%
COc1ccc(C2CC(c3ccccc3)=NN2c2ccc(N)cc2)cc1 (stereo unspecified)	1%[2.32 µM]	?	?	-20%
COc1ccccc1N1CCN(C(=O)c2ccc(-c3ccc(Cl)cc3)o2)CC1	-29%	12µM*	?	-12%
O=C(c1cc(C2CC2)on1)N1CCCC(N2CCN(c3cccc(C(F)(F)F)c3)CC2)C1 (stereo unspecified)	?	0%	12µM*	?
CCC(=O)NNc1nc2c(C)cc(C)cc2s1	97%	64%	9%	0%
O=C(/C=C/c1ccc2c(c1)OCO2)NCCSCc1ccc(Cl)cc1	-3%	75%	32%	1%
O=C(NCc1cc(Br)cc(Br)c1OC(=O)c1ccccc1[N+](=O)[O-])c1ccccc1	-12%	5.2µM*	5%	-67%
O=C(Cn1nnc(-c2ccc(CN3CCOCC3)cc2)n1)N1CCCc2ccccc21	-2%	2.6µM*	?	0%
CCOc1ccc2[nH]c(C)c(CN3CCN(CC)CC3)c(=O)c2c1	2%	10%	12%	8%
c1ccc(CCNCc2cccnc2)cc1	-8%	14%	78%	6%
COc1ccc(C2Nc3ccccc3C(=O)N2c2ccccc2)cc1Cn1cc([N+](=O)[O-])cn1 (stereo unspecified)	8%	5.2µM*	13µM*	10%
CCOC(=O)N1c2ccccc2Sc2ccccc21	1%	1%	?	0%
